These results are taken from PubChem BioAssay (EPA / NIEHS).

Assay [1] in a line: ATG_GLI_CIS: Attagene CIS-FACTORIAL HepG2 Assay for human Zinc Finger Protein GLI1 (AID 2282945). The following applies: HepG2, Attagene cis-factorial reporter mRNA, GLI element; actives raise or lower the signal. A digest of the protocol:
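HepG2 cells transiently transfected with cis-promoter multiplexed reporter units report endogenous transcription factor activity. After 24 h chemical exposure, reporter mRNA was quantified by RT-PCR, 6-FAM labelling, HpaI digestion and capillary electrophoresis, with bidirectional fitting against DMSO.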

Assay [2] concerns the target Bile acid receptor (Homo sapiens) (UniProt Q96RI1). Kind of assay: ATG_IR1_CIS: Attagene CIS-FACTORIAL HepG2 Assay for human Nuclear Receptor Subfamily 1 Group H Member 4 (NR1H4), IR1 submotif (AID 2282946). The following applies: IR1 reporter transcription, actives raise or lower the signal. A digest of the protocol:
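Transient MRTU transfection, HepG2; 24 h dosing; RNA → RT-PCR → 6-FAM primer extension → HpaI digest → capillary electrophoresis fluorescence. Gain/loss of signal fitted relative to DMSO.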

Assay [3] can be described thus: ATG_GRE_CIS: Attagene CIS-FACTORIAL HepG2 Assay for human Glucocorticoid Response Elements (GRE) (AID 2282947). The following applies: HepG2 GRE cis-reporter, Attagene multiplex mRNA; actives raise or lower the signal. A digest of the protocol: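 HepG2 cells transiently transfected with multiple cis-promoter reporter units measure endogenous TF activity; 24 h compound exposure. Reporter mRNA quantified by RT-PCR, FAM labelling, HpaI digestion and capillary electrophoresis; bidirectional fit vs DMSO baseline.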

The nature of assay [4]: ATG_ISRE_CIS: Attagene CIS-FACTORIAL HepG2 Assay for human Interferon Regulatory Factor 1 (IRF1) binding to an Interferon-Stimulated Response Element (ISRE) (AID 2282948). The following applies: HepG2 ISRE cis-reporter (Attagene), mRNA transcription readout; actives raise or lower the signal. A digest of the protocol:
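HepG2 cells transiently transfected with multiplexed cis-promoter reporter units; after 24 h compound exposure, reporter mRNA quantified by RT-PCR, FAM labelling, HpaI digestion and capillary electrophoresis. Bidirectional fit versus DMSO baseline.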

A short description of assay [5]: ATG_M_32_CIS: Attagene CIS-FACTORIAL HepG2 Assay for M32 Transcription Factor (Internal Marker) (AID 2282949).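 Further: background control marker of the multiplexed CIS panel rather than a real target.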 The following applies: HepG2 Attagene cis-factorial M32 reporter, mRNA; actives raise or lower the signal. A digest of the protocol:
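Following 24 h chemical exposure of HepG2 cells transiently expressing cis-promoter reporter constructs, reporter transcript levels were determined by RT-PCR with fluorescent labelling and capillary electrophoresis, then fitted bidirectionally against DMSO.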

A short description of assay [6]: ATG_M_06_CIS: Attagene CIS-FACTORIAL HepG2 Assay for M06 Transcription Factor (Internal Marker) (AID 2282950). The following applies: HepG2 Attagene CIS-FACTORIAL M06 internal marker reporter; actives raise or lower the signal. A digest of the protocol: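 HepG2 liver cells, 24 h exposure. Reporter transcripts from transfected cis-element constructs quantified by RT-PCR/capillary electrophoresis fluorescence. Bidirectional curve fit against DMSO.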

The target of assay [7] is Hypoxia-inducible factor 1-alpha (Homo sapiens) (UniProt Q16665). The assay is described as follows: ATG_HIF1a_CIS: Attagene CIS-FACTORIAL HepG2 Assay for human Hypoxia Inducible Factor 1 (HIF1A) (AID 2282951). The following applies: HepG2 Attagene cis-factorial HIF1a reporter transcription; actives raise or lower the signal. The essentials: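 Measures endogenous transcription-factor activity through cis-regulated reporter mRNA in HepG2. Cells dosed 24 h; transcripts quantified by RT-PCR with 6-FAM-labelled products separated by capillary electrophoresis; DMSO serves as negative control.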

Assay [8] has as its target Hepatocyte nuclear factor 6 (Homo sapiens) (UniProt Q9UBC0). The assay is described as follows: ATG_HNF6_CIS: Attagene CIS-FACTORIAL HepG2 Assay for human Hepatocyte Nuclear Factor 6 (HNF6) (AID 2282952). The following applies: HepG2 Attagene cis-factorial HNF6 reporter transcription; actives raise or lower the signal. The essentials:
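HepG2 cells transiently transfected with cis-element-driven multiplexed reporter units measuring endogenous transcription factor activity. After 24 h exposure, reporter mRNA quantified by RT-PCR, FAM-labelled fragments and capillary electrophoresis; bidirectional fitting versus DMSO.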

The target in assay [9] is Heat shock factor protein 1 (Homo sapiens) (UniProt Q00613). Kind of assay: ATG_HSE_CIS: Attagene CIS-FACTORIAL HepG2 Assay for human Heat Shock Transcription Factor 1 (HSE) (AID 2282953). The following applies: HepG2 HSE cis-reporter, Attagene RNA transcription; actives raise or lower the signal. A digest of the protocol:
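Endogenous transcription factor activity captured via cis-promoter reporter units transfected into HepG2; treatment lasted 24 h. Fluorescence intensity of reporter fragments analysed with bidirectional curve fitting, DMSO baseline.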

Assay [10] can be described thus: ATG_MRE_CIS: Attagene CIS-FACTORIAL HepG2 Assay for human Metal Responsive Element (MRE) (AID 2282954). The following applies: HepG2 MRE cis-reporter transcription, Attagene multiplex; actives raise or lower the signal. The essentials: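 HepG2 cells transiently transfected with multiple cis-element reporter units measure endogenous MTF1-driven transcription. After 24 h compound exposure, reporter mRNA is quantified by RT-PCR with 6-FAM labelling, HpaI digestion and capillary electrophoresis; bidirectional fits versus DMSO.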

A short description of assay [11]: ATG_PBREM_CIS: Attagene CIS-FACTORIAL HepG2 Assay for human Phenobarbital-responsive Enhancer Module (PBREM) (AID 2282955). The following applies: HepG2 PBREM cis-reporter, Attagene multiplexed transcription; actives raise or lower the signal. A digest of the protocol:
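Fluorescence of labelled reporter cDNA fragments, resolved by capillary electrophoresis, gives mRNA induction in transfected HepG2 cells treated for 24 h; DMSO serves as negative control and baseline.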

The target in assay [12] is Paired box protein Pax-6 (Homo sapiens) (UniProt P26367). The assay is described as follows: ATG_Pax6_CIS: Attagene CIS-FACTORIAL HepG2 Assay for human Paired Box 6 (PAX6) (AID 2282956). The following applies: HepG2 CIS-FACTORIAL PAX6 reporter transcription, RNA readout; actives raise or lower the signal. A digest of the protocol: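 HepG2 cells transiently transfected with multiplexed cis-promoter reporter units (endogenous TF activity) were dosed for 24 h. Reporter mRNA was quantified by RT-PCR, 6-FAM labeling, HpaI digestion and capillary electrophoresis; bidirectional fitting versus DMSO baseline.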

A short description of assay [13]: ATG_PXRE_CIS: Attagene CIS-FACTORIAL HepG2 Assay for human Pregnane X Receptor Element (PXRE) (AID 2282957). The following applies: HepG2 Attagene CIS-FACTORIAL PXRE reporter, mRNA; actives raise or lower the signal. A digest of the protocol:
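HepG2 cells transiently transfected with cis-element-driven multiplexed reporter units; after 24 h chemical exposure, reporter mRNA measured by RT-PCR, 6-FAM labelling, HpaI digestion and capillary electrophoresis. Bidirectional fitting relative to DMSO.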

Assay [14] in a line: ATG_PPRE_CIS: Attagene CIS-FACTORIAL HepG2 Assay for human Peroxisome Proliferator-activated Response Element (PPRE) (AID 2282958). The following applies: HepG2 PPRE cis-element reporter, Attagene transcription factor profiling; actives raise or lower the signal. A digest of the protocol:
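Cells are first transfected transiently with the multiplexed reporter library, then dosed for 24 h. Total RNA is reverse-transcribed, amplified, fluorescently end-labeled and HpaI-cut before capillary electrophoresis; activity is fitted bidirectionally against DMSO controls.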

The nature of assay [15]: ATG_RORE_CIS: Attagene CIS-FACTORIAL HepG2 Assay for human RAR-related Orphan Receptor Element (RORE) (AID 2282959). The following applies: HepG2 Attagene cis-factorial RORE reporter, mRNA; actives raise or lower the signal. The essentials: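 Cells were HepG2 carrying transfected cis-regulated reporter constructs, dosed for 24 hours. Total RNA was reverse-transcribed and reporter cDNA amplified, fluorescently labeled and sized by capillary electrophoresis. Activity was fitted bidirectionally relative to DMSO.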

The nature of assay [16]: ATG_Sox_CIS: Attagene CIS-FACTORIAL HepG2 Assay for human SRY-box transcription factor (SOX) (AID 2282960). The following applies: HepG2 Attagene cis-factorial SOX reporter, mRNA; actives raise or lower the signal. A digest of the protocol:
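Transient MRTU transfection of HepG2; 24 h compound incubation; TriZol RNA, oligo(dT) RT, PCR, 6-FAM primer extension, HpaI cut, CE. Bidirectional fit, DMSO = baseline.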

Assay [17] addresses Transcription factor Sp1 (Homo sapiens) (UniProt P08047). The assay is described as follows: ATG_Sp1_CIS: Attagene CIS-FACTORIAL HepG2 Assay for human Specificity Protein 1 (Sp1) (AID 2282961). The following applies: HepG2 Sp1 cis-reporter transcription, actives raise or lower the signal. The essentials: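 Endogenous Sp1 activity was gauged in human liver HepG2 cells bearing transfected reporter units under a cis-regulating promoter. After 24 h dosing, reporter mRNA was quantified by RT-PCR with capillary electrophoresis, and activity fitted bidirectionally versus DMSO.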

Assay [18] in a line: ATG_SREBP_CIS: Attagene CIS-FACTORIAL HepG2 Assay for human Sterol Regulatory Element Binding (SREBP) (AID 2282962). The following applies: HepG2 Attagene cis-factorial SREBP reporter, mRNA; actives raise or lower the signal. The essentials:
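HepG2 cells transiently transfected with multiplexed cis-element reporter units report endogenous transcription factor activity. After 24 h of chemical exposure, reporter mRNA was quantified by RT-PCR, 6-FAM labelling, HpaI digestion and capillary electrophoresis; bidirectional fits used DMSO as baseline.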

Assay [19] concerns the target Signal transducer and activator of transcription 3 (Homo sapiens) (UniProt P40763). Kind of assay: ATG_STAT3_CIS: Attagene CIS-FACTORIAL HepG2 Assay for human Signal Transducer and Activator of Transcription 3 (STAT3) (AID 2282963). The following applies: HepG2, Attagene cis-factorial STAT3 reporter transcription; actives raise or lower the signal. The essentials:
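HepG2 cells transiently transfected with cis-element-driven multiple reporter transcription units; after 24 h chemical exposure, reporter mRNA measured by RT-PCR, 6-FAM primer-extension labelling, HpaI digestion and capillary electrophoresis. Bidirectional fitting versus DMSO baseline.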

Assay [20] in a line: ATG_TA_CIS: Attagene CIS-FACTORIAL HepG2 Assay for human TA Basal Promoter (AID 2282964). The following applies: HepG2 Attagene CIS-factorial TA basal promoter reporter; actives raise or lower the signal. A digest of the protocol: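 Fluorescence from labelled RT-PCR reporter fragments, separated by capillary electrophoresis, gives the signal. Cells: HepG2 transiently carrying multiple reporter units, 24 h chemical dosing. Gain or loss relative to DMSO.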

The AC50 is the concentration at which the activity in the assay is half-maximal.

Several values for one entry are separate records, joined by “and”; a condition that tells them apart may be missing. Equal entries are not always repeated. A structure can be active in one record and inactive in another. Activity calls are given as the source filed them. How the source made its calls: active means hit-call score of the fitted dose curve at least 0.9, where 1 is the maximum; inactive means score below 0.9.

Bile acid receptor (Homo sapiens), sequence (Q96RI1 whole entry, looked up): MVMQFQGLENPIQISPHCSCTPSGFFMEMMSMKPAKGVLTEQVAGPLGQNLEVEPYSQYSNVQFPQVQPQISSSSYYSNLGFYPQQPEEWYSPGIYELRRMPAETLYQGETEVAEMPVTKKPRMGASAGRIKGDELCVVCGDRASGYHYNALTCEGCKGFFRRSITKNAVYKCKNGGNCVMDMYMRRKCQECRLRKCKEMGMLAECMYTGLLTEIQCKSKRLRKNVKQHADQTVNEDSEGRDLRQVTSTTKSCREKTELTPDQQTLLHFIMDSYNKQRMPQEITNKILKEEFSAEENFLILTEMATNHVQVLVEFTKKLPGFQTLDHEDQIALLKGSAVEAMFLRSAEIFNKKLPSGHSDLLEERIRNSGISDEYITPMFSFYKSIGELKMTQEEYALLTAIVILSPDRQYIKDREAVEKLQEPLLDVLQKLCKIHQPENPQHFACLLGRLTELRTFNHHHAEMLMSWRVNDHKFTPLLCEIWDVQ
Hypoxia-inducible factor 1-alpha (Homo sapiens), sequence (Q16665 whole entry, looked up): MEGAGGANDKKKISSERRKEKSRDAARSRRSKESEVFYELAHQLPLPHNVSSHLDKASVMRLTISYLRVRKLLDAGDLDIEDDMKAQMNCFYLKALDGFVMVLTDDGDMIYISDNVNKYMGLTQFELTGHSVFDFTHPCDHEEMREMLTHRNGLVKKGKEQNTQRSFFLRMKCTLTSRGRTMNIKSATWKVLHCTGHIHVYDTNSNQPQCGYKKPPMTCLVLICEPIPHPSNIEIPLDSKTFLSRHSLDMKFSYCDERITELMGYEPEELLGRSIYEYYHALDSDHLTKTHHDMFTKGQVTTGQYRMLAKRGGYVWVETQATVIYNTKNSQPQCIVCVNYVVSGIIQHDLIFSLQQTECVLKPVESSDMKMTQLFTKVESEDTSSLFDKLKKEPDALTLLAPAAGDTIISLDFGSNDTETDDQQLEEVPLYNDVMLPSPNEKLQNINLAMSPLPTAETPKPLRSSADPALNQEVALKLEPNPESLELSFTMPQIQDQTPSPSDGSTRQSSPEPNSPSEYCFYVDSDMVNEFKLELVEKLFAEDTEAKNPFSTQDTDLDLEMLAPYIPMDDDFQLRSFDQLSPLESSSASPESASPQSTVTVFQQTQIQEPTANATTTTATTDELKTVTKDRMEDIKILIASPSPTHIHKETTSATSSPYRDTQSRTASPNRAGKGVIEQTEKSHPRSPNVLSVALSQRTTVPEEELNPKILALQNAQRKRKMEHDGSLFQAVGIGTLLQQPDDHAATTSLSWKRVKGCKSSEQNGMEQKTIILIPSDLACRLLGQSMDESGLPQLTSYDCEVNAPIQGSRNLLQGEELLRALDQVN
Heat shock factor protein 1 (Homo sapiens), sequence (Q00613 whole entry, looked up, the tested form may be a part): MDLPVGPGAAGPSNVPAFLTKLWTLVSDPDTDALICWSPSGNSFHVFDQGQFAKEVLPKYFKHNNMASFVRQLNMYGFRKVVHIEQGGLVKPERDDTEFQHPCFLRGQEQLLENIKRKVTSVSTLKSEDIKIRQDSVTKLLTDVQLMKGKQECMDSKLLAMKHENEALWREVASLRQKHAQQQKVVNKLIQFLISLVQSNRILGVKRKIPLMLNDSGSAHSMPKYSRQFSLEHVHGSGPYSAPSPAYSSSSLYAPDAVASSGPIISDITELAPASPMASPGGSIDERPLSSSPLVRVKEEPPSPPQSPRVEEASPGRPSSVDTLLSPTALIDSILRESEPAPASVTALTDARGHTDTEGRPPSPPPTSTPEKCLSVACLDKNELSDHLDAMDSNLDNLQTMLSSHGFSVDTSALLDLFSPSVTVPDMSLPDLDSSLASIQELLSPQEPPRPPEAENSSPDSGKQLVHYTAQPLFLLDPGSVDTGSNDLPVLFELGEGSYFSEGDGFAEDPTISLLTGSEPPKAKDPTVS
Signal transducer and activator of transcription 3 (Homo sapiens), sequence (P40763 whole entry, looked up): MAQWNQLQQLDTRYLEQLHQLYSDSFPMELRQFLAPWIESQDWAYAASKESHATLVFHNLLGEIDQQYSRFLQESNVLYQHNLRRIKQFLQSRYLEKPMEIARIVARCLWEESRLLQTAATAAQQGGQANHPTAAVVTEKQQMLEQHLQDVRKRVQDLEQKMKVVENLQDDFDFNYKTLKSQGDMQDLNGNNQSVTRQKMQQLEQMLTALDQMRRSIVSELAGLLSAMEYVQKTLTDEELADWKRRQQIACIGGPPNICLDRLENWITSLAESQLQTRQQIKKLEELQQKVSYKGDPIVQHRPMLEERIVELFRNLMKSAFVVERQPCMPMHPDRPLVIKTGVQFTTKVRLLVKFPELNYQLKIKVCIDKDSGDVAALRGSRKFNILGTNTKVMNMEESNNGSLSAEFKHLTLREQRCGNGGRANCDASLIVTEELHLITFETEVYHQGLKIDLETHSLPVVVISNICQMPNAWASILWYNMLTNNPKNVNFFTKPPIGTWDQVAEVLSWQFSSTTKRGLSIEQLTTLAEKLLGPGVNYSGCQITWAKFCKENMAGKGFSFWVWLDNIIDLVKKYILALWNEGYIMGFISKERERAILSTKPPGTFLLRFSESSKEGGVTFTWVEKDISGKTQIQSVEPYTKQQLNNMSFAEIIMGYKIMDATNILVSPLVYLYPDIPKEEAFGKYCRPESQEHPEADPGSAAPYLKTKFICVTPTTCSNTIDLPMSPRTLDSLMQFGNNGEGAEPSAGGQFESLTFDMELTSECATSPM
Transcription factor Sp1 (Homo sapiens), sequence (P08047 whole entry, looked up): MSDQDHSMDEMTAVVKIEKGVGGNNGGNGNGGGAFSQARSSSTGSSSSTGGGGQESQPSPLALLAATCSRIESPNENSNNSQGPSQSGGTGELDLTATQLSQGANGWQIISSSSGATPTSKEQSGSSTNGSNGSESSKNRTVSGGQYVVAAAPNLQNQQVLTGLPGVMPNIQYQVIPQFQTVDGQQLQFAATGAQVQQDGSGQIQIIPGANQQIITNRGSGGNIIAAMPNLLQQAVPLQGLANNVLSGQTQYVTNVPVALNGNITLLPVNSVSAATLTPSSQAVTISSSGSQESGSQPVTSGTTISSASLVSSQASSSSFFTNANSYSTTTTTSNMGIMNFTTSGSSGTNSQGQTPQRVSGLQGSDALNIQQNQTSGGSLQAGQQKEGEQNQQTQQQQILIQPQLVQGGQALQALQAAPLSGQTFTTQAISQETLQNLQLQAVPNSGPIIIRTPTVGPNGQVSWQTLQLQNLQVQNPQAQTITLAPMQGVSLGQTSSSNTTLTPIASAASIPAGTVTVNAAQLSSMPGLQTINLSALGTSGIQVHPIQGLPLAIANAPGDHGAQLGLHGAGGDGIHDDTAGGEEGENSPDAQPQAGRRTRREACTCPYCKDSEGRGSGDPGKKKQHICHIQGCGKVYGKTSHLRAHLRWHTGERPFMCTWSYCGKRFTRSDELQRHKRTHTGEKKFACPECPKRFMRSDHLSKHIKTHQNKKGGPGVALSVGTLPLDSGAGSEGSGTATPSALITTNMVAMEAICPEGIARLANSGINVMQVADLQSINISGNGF
Hepatocyte nuclear factor 6 (Homo sapiens), sequence (Q9UBC0 whole entry, looked up, the tested form may be a part): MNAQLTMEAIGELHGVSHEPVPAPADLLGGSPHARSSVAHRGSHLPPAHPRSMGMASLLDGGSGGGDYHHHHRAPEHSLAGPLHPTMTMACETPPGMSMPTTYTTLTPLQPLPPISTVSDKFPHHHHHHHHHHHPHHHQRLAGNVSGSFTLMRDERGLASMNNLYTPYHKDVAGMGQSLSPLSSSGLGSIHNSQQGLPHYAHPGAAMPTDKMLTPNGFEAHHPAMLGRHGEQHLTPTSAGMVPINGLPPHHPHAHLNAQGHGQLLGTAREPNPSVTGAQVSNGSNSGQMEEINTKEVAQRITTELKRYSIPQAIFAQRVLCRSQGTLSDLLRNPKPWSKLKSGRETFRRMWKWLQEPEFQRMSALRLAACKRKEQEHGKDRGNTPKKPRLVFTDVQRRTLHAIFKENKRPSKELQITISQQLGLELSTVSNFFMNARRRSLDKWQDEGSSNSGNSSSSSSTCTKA
Paired box protein Pax-6 (Homo sapiens), sequence (P26367 whole entry, looked up): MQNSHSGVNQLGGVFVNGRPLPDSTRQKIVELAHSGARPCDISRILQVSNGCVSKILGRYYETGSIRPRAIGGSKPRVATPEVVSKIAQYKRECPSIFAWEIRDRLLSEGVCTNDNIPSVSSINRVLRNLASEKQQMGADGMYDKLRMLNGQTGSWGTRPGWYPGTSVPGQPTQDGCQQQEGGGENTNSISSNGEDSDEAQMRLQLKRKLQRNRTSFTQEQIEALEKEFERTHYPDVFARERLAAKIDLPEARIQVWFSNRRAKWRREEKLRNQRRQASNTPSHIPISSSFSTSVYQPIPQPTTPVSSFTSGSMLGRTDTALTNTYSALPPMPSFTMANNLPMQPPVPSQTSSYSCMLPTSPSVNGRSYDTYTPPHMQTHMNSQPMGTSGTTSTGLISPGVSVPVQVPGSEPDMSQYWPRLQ

In the case of `CCCCOc1ccc(N)cc1`, the molecule was called inactive in assay [1], in assay [2], in assay [3], in [4], in [5] and in [6]. Further, the call in assay [7], in assay [8], in assay [9], in [10], in [11] and in assay [12] was inactive. Also, the outcome in assay [13], in assay [14], in assay [15], in [16], in [17] and in [18] was inactive. Besides, the molecule was called inactive in [19] and in assay [20].

Turning to `O=S(=O)(O)C(F)(F)C(F)(F)C(F)(F)C(F)(F)C(F)(F)C(F)(F)C(F)(F)F`, the outcome in [1], in assay [2], in assay [3], in assay [4], in [5] and in assay [6] was inactive. Besides, the call in [7], in [8], in assay [9], in [10], in assay [11] and in assay [12] was inactive. For the same molecule, the molecule was classed as inactive in [14], in [15], in assay [16], in [17], in [18] and in assay [19]. For the same molecule, in assay [20], the molecule was classed as inactive. Besides, the AC50 in assay [5] is 149 µM (active); in assay [8], 157 µM (active); in assay [13], 20.3 µM (active) and 19.7 µM (active); in [14] it was 61.2 µM (active); in [18] it was 150 µM (active); in assay [19], 163 µM (active). Also, in assay [20], the AC50 was 159 µM (active).

In the case of `FC(F)(F)C(F)(F)C(F)(F)C(F)(F)C(F)(F)C(F)(F)CCS`, the outcome in [1], in assay [2], in assay [3], in [4], in [5] and in assay [6] was inactive. For the same molecule, the molecule was classed as inactive in [7], in assay [8], in assay [9], in assay [10], in assay [11] and in [12]. Further, the result in [13], in assay [14], in [15], in [16], in assay [17] and in assay [18] was inactive. The molecule was called inactive in assay [19] and in [20].
